# Measurements reported in the supplement of paper PMC10127200.
# Where a name gives a salt, the structure may show the parent alone.
# System: 786-O
# Experiment: Euclidean distance of Cell Painting phenotypic profile (signed KS, 77 features) to DMSO centroid (dimensionless distance); 5 or 10 uM (library dependent); higher = stronger phenotypic change vs DMSO (phenoactivity)
# Details: 48 h
# In short: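 At 10 or 5 uM, as set by the library, and 0.1% DMSO final, compounds were applied for 48 h to five cancer lines and one healthy fibroblast line. Stained cells were imaged confocally at 20X in 9 fields per well, and Harmony extracted 77 features scored as signed Kolmogorov-Smirnov statistics against vehicle wells on the same plate. Profiles underwent plate-position correction, correlation weighting and replicate averaging at the top dose. Phenoactivity is the Euclidean distance from each such profile to the median vehicle profile.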
row,Structure (SMILES),Euclidean distance
1,COc1cc([C@@H]2c3cc4c(cc3[C@@H](O[C@@H]3O[C@@H]5CO[C@@H](C)O[C@H]5[C@H](O)[C@H]3O)[C@H]3COC(=O)[C@H]23)OCO4)cc(OC)c1O [Etoposide],4.29
2,O=C(c1ccc(F)c(F)c1Nc1ccc(I)cc1F)N1CC(O)([C@@H]2CCCCN2)C1 [Cobimetinib (GDC-0973. RG7420)],2.92
3,Cc1c(F)cccc1NC(=O)Nc1ccc(Cl)c(S(=O)(=O)[C@H]2CCCNC2)c1O,1.18
4,Nc1nc2[nH]cc(CCc3ccc(C(=O)N[C@@H](CCC(=O)O)C(=O)O)cc3)c2c(=O)[nH]1 [Pemetrexed],1.73
5,COc1ccccc1N1CCN(CCN2C(=O)CC3(CCCC3)CC2=O)CC1,1.45
6,CC[C@H]1OC(=O)[C@@](C)(F)C(=O)[C@H](C)[C@@H](O[C@@H]2O[C@H](C)C[C@H](N(C)C)[C@H]2O)[C@](C)(OC)C[C@@H](C)C(=O)[C@H](C)[C@H]2N(CCCCn3cc(-c4cccc(N)c4)nn3)C(=O)O[C@]12C [Solithromycin],1.63
7,C[C@]12CC[C@@H]3c4ccc(O)cc4CC[C@H]3[C@@H]1CCC2=O [Estrone],0.82
8,Oc1c2ccccc2c2c3c(cccc13)N=N2,1.18
9,C=C1/C(=C\C=C2/CCC[C@]3(C)[C@@H]([C@H](C)CCCC(C)(C)O)CC[C@@H]23)C[C@@H](O)C[C@@H]1O [Calcitriol],1.91
10,Cc1c(-c2cnccn2)ssc1=S [Oltipraz],1.13
11,Cc1c(Nc2ncccc2C(=O)O)cccc1C(F)(F)F [Flunixin Meglumin],1.03
12,CO/N=C(\C(=O)N[C@@H]1C(=O)N2C(C(=O)O)=C(COC(C)=O)CS[C@H]12)c1csc(N)n1 [Cefotaxime sodium],1.09
13,c1coc(CNc2ncnc3[nH]cnc23)c1 [Kinetin],1.36
14,CC[C@]1(O)C[C@H]2CN(CCc3c([nH]c4ccccc34)[C@@](C(=O)OC)(c3cc4c(cc3OC)N(C=O)[C@H]3[C@@](O)(C(=O)OC)[C@H](OC(C)=O)[C@]5(CC)C=CCN6CC[C@]43[C@@H]65)C2)C1 [Vincristine],3.12
15,Nc1ncnc2c1ncn2[C@@H]1O[C@H](CO)[C@@H](O)[C@@H]1O [Vidarabine monohydrate],0.895
16,COCCCN1CCC(NC(=O)c2cc(Cl)c(N)c3c2OCC3)CC1 [Prucalopride Succinat],0.911
17,OC(CCCN1CCCCC1)(c1ccccc1)c1ccccc1 [Diphenidol HCl],1.04
18,CN(C)CC/C=C1/c2ccccc2COc2ccc(CC(=O)O)cc21 [Olopatadine HCl],0.847
19,NC(=O)c1cnccn1 [Pyrazinamide],1.07
20,CC(C)NCC(O)c1ccc(O)c(O)c1 (centres undefined) [Isoproterenol sulfate dihydrate],1.03

row,Structure (SMILES),Euclidean distance
1,Cc1cc(F)c(Nc2ncnc3cc(OCc4ccccc4)ccc23)cc1O,1.83
2,CCCCCCCCCC(=O)CC(O)S(=O)(=O)O (centres undefined) [Sodium Houttuyfonate],1.45
3,Oc1c(Br)cc(Br)c2cccnc12 [Broxyquinoline],0.96
4,Nc1ccn([C@H]2CC[C@@H](CO)O2)c(=O)n1 [Zalcitabine],1.06
5,Cc1cccc(-c2[nH]c(C(C)(C)C)nc2-c2ccc3nccnc3c2)n1,1.56
6,O=C(CCCCCN1C(=O)c2cccc3cccc(c23)C1=O)NO [Scriptaid],3.19
7,C[C@]12CCC3=C4CCC(=O)C=C4CC[C@H]3[C@@H]1CC[C@@]2(O)CC#N [Dienogest],1.53
8,O=C(O)[C@@H](S)[C@@H](S)C(=O)O [Succimer],1.49
9,Cc1c(-c2ccc(O)cc2)n(Cc2ccc(OCCN3CCCCCC3)cc2)c2ccc(O)cc12 [Bazedoxifene HCl],5.12
10,Nc1ccn([C@@H]2O[C@H](CO)[C@@H](O)[C@@H]2O)c(=O)n1 [Cytarabine],3.08
11,COc1cnc(NS(=O)(=O)c2ccc(N)cc2)nc1 [Sulfameter],1.33
12,CC(C)c1ccc2oc3nc(N)c(C(=O)O)cc3c(=O)c2c1 [Amlexanox],0.725
13,CCCN1C[C@H](C)[C@@H](O)[C@](C)(O)[C@@H](CC)OC(=O)[C@H](C)[C@@H](O[C@H]2C[C@@](C)(OC)[C@@H](O)[C@H](C)O2)[C@H](C)[C@@H](O[C@@H]2O[C@H](C)C[C@H](N(C)C)[C@H]2O)[C@](C)(O)C[C@H]1C [Gamithromycin],1.26
14,Nc1ccc2ncnc(NCCc3ccc(Oc4ccccc4)cc3)c2c1,1.67
15,O=S1(=O)CCN(CN2CCS(=O)(=O)NC2)CN1 [Taurolidine],1.32
16,CC(C)Nc1cccnc1N1CCN(C(=O)c2cc3cc(NS(C)(=O)=O)ccc3[nH]2)CC1 [Delavirdine (mesylate)],1.18
17,CC(COc1ccccc1Cc1ccccc1)N1CCCCC1 (centres undefined) [Benproperine phosphate],1.67
18,CCC/C=C1\OC(=O)C2=C1CCC=C2 [Ligustilide],0.797
19,Cc1cnc(NC(=O)Nc2cc(Br)c(C)cc2OC[C@@H]2CNCCO2)cn1,2.52
